This is an account of results in PubChem BioAssay AID1347074 (Center for Chemical Genomics, University of Michigan, 2019).

Among all 47,000 compounds or so, about 2,800 (6%) were called active. This is one part of a sample in which actives are shown more often than they occur. Cut-off read from the data, not from the text of the source: active = z-score above about 3 (passing the limit was not always enough); inactive = the rest.

For the experiment, the target named is Endoribonuclease Dicer (Homo sapiens) (UniProt Q9UPY3). Put plainly: inhibitors of Dicer pre-microRNA processing, primary screen, biochemical, cat-ELCCA, chemiluminescence (AID 1347074).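 Note: plate controls were vehicle for no effect and no enzyme for full effect; higher signal means more uncleaved substrate so more Dicer inhibition.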 The conditions noted are these: cat-ELCCA pre-miR-21 Dicer processing, at 25 µM, hits give high values.
Chain of Endoribonuclease Dicer (Homo sapiens) (Q9UPY3 whole entry, looked up): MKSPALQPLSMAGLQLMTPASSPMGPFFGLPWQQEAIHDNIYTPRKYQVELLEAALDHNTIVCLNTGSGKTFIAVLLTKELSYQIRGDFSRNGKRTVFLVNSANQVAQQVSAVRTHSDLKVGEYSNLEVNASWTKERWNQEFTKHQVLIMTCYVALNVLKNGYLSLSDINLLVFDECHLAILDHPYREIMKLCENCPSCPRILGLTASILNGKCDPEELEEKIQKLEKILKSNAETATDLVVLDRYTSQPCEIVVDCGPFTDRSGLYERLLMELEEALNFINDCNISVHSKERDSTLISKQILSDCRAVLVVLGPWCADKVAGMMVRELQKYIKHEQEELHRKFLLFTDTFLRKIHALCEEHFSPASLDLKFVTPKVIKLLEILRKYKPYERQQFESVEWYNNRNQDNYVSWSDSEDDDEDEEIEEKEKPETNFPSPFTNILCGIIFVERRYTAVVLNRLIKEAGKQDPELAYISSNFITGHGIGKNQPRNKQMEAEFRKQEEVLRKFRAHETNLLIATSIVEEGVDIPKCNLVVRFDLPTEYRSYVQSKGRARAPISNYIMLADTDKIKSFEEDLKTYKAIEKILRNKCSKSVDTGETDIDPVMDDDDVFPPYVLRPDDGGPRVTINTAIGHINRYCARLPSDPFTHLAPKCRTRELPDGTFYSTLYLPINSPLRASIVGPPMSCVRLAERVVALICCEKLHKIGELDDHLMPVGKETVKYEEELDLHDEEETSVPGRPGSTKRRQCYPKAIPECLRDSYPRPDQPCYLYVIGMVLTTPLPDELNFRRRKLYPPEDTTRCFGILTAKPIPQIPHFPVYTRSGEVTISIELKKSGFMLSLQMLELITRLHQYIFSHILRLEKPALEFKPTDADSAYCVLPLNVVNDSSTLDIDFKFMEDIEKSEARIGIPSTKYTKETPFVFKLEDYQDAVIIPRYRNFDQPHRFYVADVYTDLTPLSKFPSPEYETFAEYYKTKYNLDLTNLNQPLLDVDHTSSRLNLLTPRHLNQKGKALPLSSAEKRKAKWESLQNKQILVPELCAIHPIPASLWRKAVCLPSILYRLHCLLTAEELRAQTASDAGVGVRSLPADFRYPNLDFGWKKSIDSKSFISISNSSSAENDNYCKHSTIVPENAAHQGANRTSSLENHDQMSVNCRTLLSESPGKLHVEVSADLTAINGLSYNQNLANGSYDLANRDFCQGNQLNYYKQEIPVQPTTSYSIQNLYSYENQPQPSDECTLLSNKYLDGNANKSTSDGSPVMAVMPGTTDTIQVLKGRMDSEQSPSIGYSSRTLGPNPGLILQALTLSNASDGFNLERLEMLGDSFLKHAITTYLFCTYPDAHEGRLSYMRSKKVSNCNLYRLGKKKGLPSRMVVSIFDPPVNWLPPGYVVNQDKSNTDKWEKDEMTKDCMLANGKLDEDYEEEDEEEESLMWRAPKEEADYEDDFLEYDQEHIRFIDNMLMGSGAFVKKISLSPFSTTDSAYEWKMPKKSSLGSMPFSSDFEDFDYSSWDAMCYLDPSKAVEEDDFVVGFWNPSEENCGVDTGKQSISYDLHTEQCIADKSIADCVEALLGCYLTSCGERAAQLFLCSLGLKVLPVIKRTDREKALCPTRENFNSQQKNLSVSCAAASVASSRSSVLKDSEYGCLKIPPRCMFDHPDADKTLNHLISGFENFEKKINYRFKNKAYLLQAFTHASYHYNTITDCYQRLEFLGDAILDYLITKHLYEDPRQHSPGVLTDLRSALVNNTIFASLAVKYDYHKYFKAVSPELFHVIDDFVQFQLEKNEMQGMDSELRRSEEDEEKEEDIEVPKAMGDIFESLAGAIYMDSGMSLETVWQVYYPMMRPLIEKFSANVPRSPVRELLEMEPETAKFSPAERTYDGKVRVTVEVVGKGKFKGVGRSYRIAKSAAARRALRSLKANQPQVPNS
As to `COc1c(Br)cc([N+](=O)[O-])c(OC)c1C(N)=O`, the z-score is -0.32 (inactive).

Consider `C=CCN(C(=O)c1ccccc1Cl)c1ccccc1C(=O)NCC(=O)OCC`, for which the z-score was -0.79 (inactive).

For the compound `CC1=C(C(=O)OCc2ccccc2)C(c2ccc3c(c2)OCO3)C2=C(CC(c3cccs3)CC2=O)N1` (centres undefined), the z-score was 3.65 (active).

`NC(=O)c1c(NC(=O)c2sc3cc(Cl)ccc3c2Cl)sc2c1CCC2`: the z-score was 0.57 (inactive).

On to `N#Cc1ccc(N2CCN(C(=O)c3cc(-c4ccc(Cl)cc4)oc3C(F)(F)F)CC2)cc1`, for which the z-score was 0.32 (inactive).

Regarding `CSC(=NCc1ccco1)Nc1ccc(Cl)cc1`, the z-score was 2.16 (inactive).

For `COc1ccc2cccc(OC)c2n1`, the z-score was -1.05 (inactive).

For `CCOC(=O)c1[nH]c2ccc([N+](=O)[O-])cc2c1CCC(=O)O`, the z-score was 0.9 (inactive).

Regarding `Cc1cccn2cc(-c3cccc(S(=O)(=O)N4CCCCC4)c3)nc12`, the z-score is 0.61 (inactive).

Consider `O=C(OCCN1CCOCC1)C1(c2ccccc2)CCCCC1`, for which the z-score is -0.8 (inactive).

Turning to `CCOc1ccc(S(=O)(=O)Nc2ccncc2)c(C)c1C`, the z-score was 0.59 (inactive).

Consider `CC(=O)Oc1cc2c(C(=O)N3CCN(c4ccccc4)CC3)c(C)oc2c2ccccc12`, for which the z-score was 3.08 (active).

For the compound `Cc1cc(=O)[nH]c(SCc2ccc(Cl)cc2)n1`, the z-score was 0.25 (inactive).

Regarding `Cc1ccccc1CN1C=C(C(N)=O)C(C(F)(F)F)CC1` (centres undefined), the z-score was -0.6 (inactive).

With `CCCCc1ccc(S(N)(=O)=O)cc1`, the z-score is -0.91 (inactive).

For `Cc1onc(-c2c(Cl)cccc2Cl)c1C(=O)N=S(C)(C)=O`, the z-score was 0.49 (inactive).

For `O=C(Nc1ccc2c(c1)OCC1CCCN21)C1=Cc2ccccc2OC1` (centres undefined), the z-score is 4.37 (active).

With `Cn1c(-c2ccccc2)cnc1NCc1c(F)cccc1Cl`, the z-score was 2.86 (inactive).

`CC1(C)Cc2c(C#N)c(SCc3nc4ccccc4[nH]3)nc(N3CCOCC3)c2CO1`: the z-score was -1.2 (inactive).

In the case of `O=C(O/N=C(/Cc1ccccc1)C(F)(F)F)c1ccc(Cl)cc1`, the z-score was -0.11 (inactive).

Regarding `CC1=N/C(=C/c2ccccc2O)C(=O)O1`, the z-score was 0.13 (inactive).

Turning to `Cc1cc2c(cc1C)CSC(C)(c1cccc([N+](=O)[O-])c1)SC2`, the z-score was -1.77 (inactive).

Turning to `O=C(OCCN1CCCCC1)C1COc2ccccc2O1` (centres undefined), the z-score is 3.41 (active).

Consider `O=[N+]([O-])c1cccc(C2CC(c3ccccc3)=Nc3ccccc3S2)c1` (centres undefined), for which the z-score was -1.81 (inactive).

For `O=C(Nc1cccc2ncccc12)c1sc2ccccc2c1Cl`, the z-score is 0.23 (inactive).

Regarding `CCOc1ccccc1C1C2=C(CCCC2=O)Nc2nnnn21` (centres undefined), the z-score is 2.2 (inactive).

Regarding `COc1cccc(C2Nc3cccc4cccc(c34)N2)c1`, the z-score was 3.24 (active).

On to `Cc1nc2ccccc2c2c1C(=O)N(c1ccc(C(=O)OCC(=O)c3ccccc3)cc1)C2=O`, for which the z-score was 0.06 (inactive).

For `Nc1cc(-c2ccccc2)nn1-c1ccccc1`, the z-score was -0.41 (inactive).

Consider `COc1ccc(-c2n[nH]c(=S)n2-c2ccc(Cl)cc2C)cc1`, for which the z-score was -1.05 (inactive).

For the compound `CCC(CC)NC(=O)C1c2ccccc2Oc2ccccc21`, the z-score is 6.16 (active).

As for `CCc1ccc(C(=O)/C=C/Sc2nc3ccccc3o2)cc1`, the z-score is 1.33 (inactive).

For `C=CCOc1ccc(C2c3c(oc4ccccc4c3=O)C(=O)N2c2nncs2)cc1` (centres undefined), the z-score was -1.03 (inactive).

As for `CCc1ccnc(NS(=O)(=O)c2ccc3c(c2)OCCO3)c1`, the z-score is 0.59 (inactive).

For the compound `COc1ccc(-c2cnc3cc(-c4ccc(Cl)cc4)nn3c2N)cc1OC`, the z-score is 1.34 (inactive).

For `Cc1ccc(-c2nc3ccccc3[nH]2)cc1N`, the z-score was 0.04 (inactive).

Turning to `Cc1cc(C)n(C(=O)COc2ccc3ccccc3c2Br)n1`, the z-score is 2.85 (inactive).

Turning to `CC1(C)CC2(CC(C)(c3csc(Nc4ccccc4)n3)OC2=O)C(=O)O1` (centres undefined), the z-score was 1.11 (inactive).

`Cc1cc(C)c(C(=O)NC(=O)Nc2c(Cl)cc(Cl)cc2Cl)c(C)c1`: the z-score was 0.37 (inactive).

For `S=C(N/N=C/c1ccc(Cl)cc1)Nc1cc(Cl)ccc1Cl`, the z-score was -0.45 (inactive).

Turning to `COC(=O)c1sc(C(F)(F)F)c(-c2ccccc2)c1S(=O)(=O)N(C)C`, the z-score was 0.21 (inactive).

`CS(=O)(=O)N1N=C(c2c(-c3ccccc3)c3cc(Cl)ccc3[nH]c2=O)CC1c1cccs1` (centres undefined): the z-score is 0.27 (inactive).

On to `O=C(CS(=O)(=O)c1ccc(C(F)(F)F)cn1)NNC(=O)c1ccccc1`, for which the z-score was 0.59 (inactive).

Turning to `Clc1ccc(CNc2nc3ccccc3n2CCN2CCOCC2)cc1`, the z-score was 3.51 (active).

With `Cc1nc(N/N=C2\CCCc3ccccc32)sc1C`, the z-score is 0.78 (inactive).

With `COc1ccc(/C=C/c2noc(-c3ccccc3O)n2)cc1OC`, the z-score is 0.89 (inactive).

Turning to `CCOC(=O)C(Nc1cccc(Cl)c1)C(=O)OCC`, the z-score is -1.26 (inactive).

`Cc1ccc(O)c(-c2cnc3ccccc3n2)c1`: the z-score was -1.69 (inactive).

As to `N#C/C(=C\c1sccc1Oc1ccccc1)S(=O)(=O)c1ccc(Cl)cc1`, the z-score is -1.9 (inactive).

Regarding `CN(C)c1ccc(NC(=O)CSc2nc(-c3ccco3)cc(C(F)(F)F)n2)cc1`, the z-score is -1.78 (inactive).

As to `c1ccc2c(-c3csc(-c4ccc5c(c4)OCCO5)n3)csc2c1`, the z-score is -0.77 (inactive).

Take `O=C(NCc1ccc2c(c1)OCO2)c1ccc(Cn2cc(Cl)cn2)cc1`: the z-score was 1.8 (inactive).

Regarding `O=C1CC(NCC2CCCCC2)C(=O)N1c1ccccc1` (centres undefined), the z-score was 3.63 (active).

As for `COCCCn1c2c(c(=O)[nH]c1=O)C(c1ccc(C(=O)O)cc1)C1=C(N2)c2ccccc2C1=O` (centres undefined), the z-score is -1.05 (inactive).

Regarding `Oc1c(Cl)cc(Cl)c(Cl)c1Cc1c(O)c(Cl)cc(Cl)c1Cl`, the z-score was 13.8 (active).

Turning to `Cc1nc2ccccc2n1C1CC(=O)N(c2ccccc2)C1=O` (centres undefined), the z-score is 0.3 (inactive).

Take `O=C1C2=C(Nc3[nH]c(=O)[nH]c(=O)c3C2c2ccc(F)cc2)c2ccccc21` (centres undefined): the z-score is -3.54 (inactive).

`Cc1cc(=O)[nH]c(SCc2cn3cccnc3n2)n1`: the z-score was 3.69 (active).

Turning to `Cc1ccc(C2Nc3cccc4cccc(c34)N2)cc1`, the z-score was 3.06 (active).

For the compound `CCCc1cc(-c2n[nH]c(C)c2-c2ccc3c(c2)OCCO3)c(O)cc1O`, the z-score was 7.51 (active).

In the case of `O=C(O)c1ccccc1/C=N/Nc1cc(Cl)ccc1Cl`, the z-score was 5.07 (active).

For `CC12c3ccccc3C(c3ccccc31)C1C(=O)N(c3ccc(C(=O)O)cc3)C(=O)C12` (centres undefined), the z-score was 0.79 (inactive).

With `CSCC(CSC)OC(=O)NC(=O)c1c(Cl)cccc1Cl`, the z-score was -0.86 (inactive).

Regarding `O=C1C(=O)N(CCCn2ccnc2)C(c2ccncc2)/C1=C(\O)c1ccc(Cl)cc1` (centres undefined), the z-score is 1.19 (inactive).
